The assay has as its target TevN201-ZFE-6xHis (I-TevI 1-201 fused to ryA zinc finger) (synthetic (bacteriophage T4 I-TevI …)). In words: cleavage_in_vitro; 10 mM MgCl2, 100 mM NaCl, pH 8.0, 37 C. The conditions noted are these: tags: C-terminal 6xHis; dsDNA, one strand shown. As to the method:
Single time-point cleavage assays to determine the EC_{0.5max} of N201 Tev-ZFE were performed in buffer containing 20 mM Tris-HCl pH 8.0, 100 mM NaCl, 10 mM MgCl₂, 5% glycerol, 1 mM DTI and 10 nM pTZHS1.33. Reactions were incubated for 3 minutes at 37° C., stopped with 5 μl stop solution (100 mM EDTA, 40% glycerol, and bromophenol blue), and electrophoresed on a 1% agarose gel prior to staining with ethiduium bromide and analysis on an AlphaImager™3400 (Alpha Innotech). The EC_{0.5max} was determined by fitting the data to the equation
Cleavage assays were performed with wild type and mutant substrates and increasing concentrations of TevN201-ZFE to determine the amount of protein required for half-maximal cleavage (EC_{0.5max}). […] The greater substrate discrimination observed in the genetic assay likely reflects lower in vivo protein concentrations than those used for in vitro cleavage assays. […] Although the BmoN221-ZFE substrate specificity was not tested extensively, it was shown that the chimeric endonuclease cleaved the Bmo-ryA substrate plasmid, but not the target-less control plasmid.
In the case of “CTAGACAACACTCAGTAGATGTTTTCTTGGGTCTACCGTCCCACGCCGCATG”, the binding signal is ~4.7 fold higher EC0.5max vs TZ1.33.
The figure for “CTAGAAAACACTCAGTAGATGTTTTCTTGGGTCTACCGTCCCACGCCGCATG” is ~60 fold higher EC0.5max vs TZ1.33.

The values are drawn from patent US20130210151, “ENDONUCLEASE FOR GENOME EDITING” (University of Western Ontario, published 2013).
